Compounds without any hit were thinned out: in the full panel of roughly 79,000, 15% have a hit. Active and inactive are the calls of the source. Rule as the data show it: active = growth inhibition above about 70%; inactive = the rest.
assay: NCI Yeast Anticancer Drug Screen. Data for the sgs1 mgt1 strain (AID 161);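 also: 0% = growth of cultures given vehicle only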; conditions: S. cerevisiae sgs1 mgt1 strain, hits give high values; at 50.0 µM unless noted
Outline: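 Mutant yeast exposed to compound; growth scored against vehicle-only wells.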

Structure (SMILES) | growth inhibition
O=C1C=C(Nc2ccccc2)C(=O)C=C1Nc1ccccc1 | 10% (inactive)
CCOC(=O)c1c(C)[nH]c(C(=O)CCN(C)C)c1C | 17.4% (inactive)
CCN(Cc1ccccc1)c1nnnn1-c1ccccc1 | 8% (inactive)
CC1CC(C)OC(c2ccccc2Cl)O1 (stereo not given) | 6.3% (inactive)
CC(=O)OC1CCC2(C)C3CCC4(C)C(C(C)CCCC(C)C)CCC4C3C3CC32C1 (stereo not given) | 29.1% (inactive)
CCCCOC(=O)C1CN2C=CC=NC2=NC1(C(F)(F)F)C(F)(F)F (stereo not given) | 6.6% (inactive)
NC(Cc1cc(Br)c(Oc2ccc(O)cc2)c(Br)c1)C(=O)O (stereo not given) | -9.1% (inactive)
CCCCCCC1OC(C)C(C)O1 (stereo not given) | 23.9% (inactive)
O=[N+]([O-])/C=C/c1cn(CCCCCCCCCCCCn2cc(/C=C/[N+](=O)[O-])c3ccccc32)c2ccccc12 | -3.9% (inactive)
O=C(O)C1CCc2ccccc21 (stereo not given) | -15.2% (inactive)
C=CCN(CC=C)C(=O)Nc1cccc(C)c1 | 1.3% (inactive)
CC1Sc2ccccc2-c2[nH]c3ccccc3c21 (stereo not given) | 16% (inactive)
O=C1OCC=C1Sc1ccccc1 | -13.4% (inactive)
O=C1C(CN2CCCC2)CCCC1CN1CCCC1 (stereo not given) | -40.1% (inactive)
Cc1cc(=O)oc2nn(CCO)c(C)c12 | -10.1% (inactive)
O=C(OC1OCC(OCc2ccccc2)C(OCc2ccccc2)C1OCc1ccccc1)c1ccccc1 (stereo not given) | -3.9% (inactive)
O=S(=O)(Cl)c1ccc(Cl)cc1 | 6.8% (inactive)
OCC#CC#CCO | 8.75% (inactive)
Nc1nnc2nc(C3(c4nc5nnc(N)n5[nH]c4=O)CCCC3=O)c(=O)[nH]n12 | -8.7% (inactive)
CN[C@@H]1[C@H](O)[C@H](NC)[C@H]2O[C@@]3(O)C(=O)C[C@@H](C)O[C@H]3O[C@@H]2[C@H]1O | -21.9% (inactive)

Structure (SMILES) | growth inhibition
O=C1CSC(c2c[nH]c3ccccc23)N1c1ccc(Cl)cc1 (stereo not given) | -46.2% (inactive)
CC(C)c1ccccc1O | 9.95% (inactive)
CCn1c2ccccc2c2cc(N=Nc3ccc4c(c3)c3ccccc3n4CC)ccc21 | 19.9% (inactive)
C#CC(O)C1OC(C)(C)OC1C1COC(C)(C)O1 (stereo not given) | 13.2% (inactive)
CCOC(C)(Cc1ccccc1[N+](=O)[O-])OCC | -4.05% (inactive)
Cc1cc(=O)[nH]c(NN2C(Cl)C(=O)C2c2ccccc2O)n1 (stereo not given) | 13.3% (inactive)
O=C1c2cccc3c([N+](=O)[O-])ccc(c23)C(=O)N1Cc1cccnc1 | 99.5% (active)
CCCCCCCCCCCCCCCCCCNC(=S)N/N=C/c1ccccc1[N+](=O)[O-] | -20.1% (inactive)
Cc1cc(NC(=O)C(=O)Cc2nc3ccccc3s2)ccc1Cl | 21.9% (inactive)
O=C(O)c1cccc(C(=O)O)c1Sc1ccccc1 | 5.75% (inactive)
CCc1ccc(NS(=O)(=O)c2ccccc2[N+](=O)[O-])cc1 | 61.8% (inactive)
CCN(CC)C(=O)CCn1cc(F)c(=O)[nH]c1=O | -35% (inactive)
Cc1c(CC#N)cc(C)c2c3c([nH]c12)-c1ccccc1CC3 | 44% (inactive)
Cc1ccc(-c2c(C#N)c(O)n(NS(=O)(=O)c3ccccc3)c(=O)c2C#N)cc1 | -30.4% (inactive)
COC(=O)c1cc(Cl)ccc1OCC(=O)Nc1ccccc1 | 13.4% (inactive)
C#CCN(N=O)C(=O)NCCCCC(NC(C)=O)C(=O)NCc1ccccc1 (stereo not given) | -16.9% (inactive)
Clc1cccc(C2ON=C(c3ccccc3)N2C23CC4CC(CC(C4)C2)C3)c1Cl (stereo not given) | 7.95% (inactive)
CC(C)(Nc1ccccc1)C(=O)OC(C)(C)C(=O)Nc1ccccc1 | -12.4% (inactive)
C=CSS/C(=C/N(C=O)Cc1cnc(C)nc1N)CCO | -18.9% (inactive)
CCCCC(Sc1nn(C2OC(COC(=O)c3ccccc3)C(OC(=O)c3ccccc3)C2OC(=O)c2ccccc2)c(=O)[nH]c1=O)C(=O)OCC (stereo not given) | -21.4% (inactive)

assay: NCI Yeast Anticancer Drug Screen. Data for the cln2 rad14 strain (AID 165);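 also: 0% = growth equal to vehicle treated cultures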; conditions: S. cerevisiae cln2 rad14 strain, hits give high values; at 50.0 µM unless noted
Outline: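 The screen exposed genetically defined yeast (cln2 rad14) to test compounds and scored growth inhibition relative to vehicle-treated controls.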

Structure (SMILES) | growth inhibition
O=C1C=C(Nc2ccccc2)C(=O)C=C1Nc1ccccc1 | -42.2% (inactive)
CCOC(=O)c1c(C)[nH]c(C(=O)CCN(C)C)c1C | -33.9% (inactive)
CCN(Cc1ccccc1)c1nnnn1-c1ccccc1 | 6.75% (inactive)
CC1CC(C)OC(c2ccccc2Cl)O1 (stereo not given) | -8.1% (inactive)
CC(=O)OC1CCC2(C)C3CCC4(C)C(C(C)CCCC(C)C)CCC4C3C3CC32C1 (stereo not given) | 3.95% (inactive)
CCCCOC(=O)C1CN2C=CC=NC2=NC1(C(F)(F)F)C(F)(F)F (stereo not given) | 0.95% (inactive)
NC(Cc1cc(Br)c(Oc2ccc(O)cc2)c(Br)c1)C(=O)O (stereo not given) | -0.55% (inactive)
CCCCCCC1OC(C)C(C)O1 (stereo not given) | -5.15% (inactive)
O=[N+]([O-])/C=C/c1cn(CCCCCCCCCCCCn2cc(/C=C/[N+](=O)[O-])c3ccccc32)c2ccccc12 | 6.45% (inactive)
O=C(O)C1CCc2ccccc21 (stereo not given) | -12.2% (inactive)
C=CCN(CC=C)C(=O)Nc1cccc(C)c1 | -3.15% (inactive)
CC1Sc2ccccc2-c2[nH]c3ccccc3c21 (stereo not given) | 5% (inactive)
O=C1OCC=C1Sc1ccccc1 | -7.7% (inactive)
O=C1C(CN2CCCC2)CCCC1CN1CCCC1 (stereo not given) | 2.15% (inactive)
Cc1cc(=O)oc2nn(CCO)c(C)c12 | -41.9% (inactive)
O=C(OC1OCC(OCc2ccccc2)C(OCc2ccccc2)C1OCc1ccccc1)c1ccccc1 (stereo not given) | -24.3% (inactive)
O=S(=O)(Cl)c1ccc(Cl)cc1 | 1.5% (inactive)
OCC#CC#CCO | -1.05% (inactive)
Nc1nnc2nc(C3(c4nc5nnc(N)n5[nH]c4=O)CCCC3=O)c(=O)[nH]n12 | 3.45% (inactive)
CN[C@@H]1[C@H](O)[C@H](NC)[C@H]2O[C@@]3(O)C(=O)C[C@@H](C)O[C@H]3O[C@@H]2[C@H]1O | 7.45% (inactive)

Structure (SMILES) | growth inhibition
O=C1CSC(c2c[nH]c3ccccc23)N1c1ccc(Cl)cc1 (stereo not given) | -3.55% (inactive)
CC(C)c1ccccc1O | 8.8% (inactive)
CCn1c2ccccc2c2cc(N=Nc3ccc4c(c3)c3ccccc3n4CC)ccc21 | 41.2% (inactive)
C#CC(O)C1OC(C)(C)OC1C1COC(C)(C)O1 (stereo not given) | -4.4% (inactive)
CCOC(C)(Cc1ccccc1[N+](=O)[O-])OCC | 2.5% (inactive)
Cc1cc(=O)[nH]c(NN2C(Cl)C(=O)C2c2ccccc2O)n1 (stereo not given) | 2.95% (inactive)
O=C1c2cccc3c([N+](=O)[O-])ccc(c23)C(=O)N1Cc1cccnc1 | 99.3% (active)
CCCCCCCCCCCCCCCCCCNC(=S)N/N=C/c1ccccc1[N+](=O)[O-] | 4.95% (inactive)
Cc1cc(NC(=O)C(=O)Cc2nc3ccccc3s2)ccc1Cl | 43.9% (inactive)
O=C(O)c1cccc(C(=O)O)c1Sc1ccccc1 | 11.3% (inactive)
CCc1ccc(NS(=O)(=O)c2ccccc2[N+](=O)[O-])cc1 | 25.3% (inactive)
CCN(CC)C(=O)CCn1cc(F)c(=O)[nH]c1=O | 1.65% (inactive)
Cc1c(CC#N)cc(C)c2c3c([nH]c12)-c1ccccc1CC3 | 11.8% (inactive)
Cc1ccc(-c2c(C#N)c(O)n(NS(=O)(=O)c3ccccc3)c(=O)c2C#N)cc1 | 0.8% (inactive)
COC(=O)c1cc(Cl)ccc1OCC(=O)Nc1ccccc1 | -8.2% (inactive)
C#CCN(N=O)C(=O)NCCCCC(NC(C)=O)C(=O)NCc1ccccc1 (stereo not given) | 5% (inactive)
Clc1cccc(C2ON=C(c3ccccc3)N2C23CC4CC(CC(C4)C2)C3)c1Cl (stereo not given) | -13.5% (inactive)
CC(C)(Nc1ccccc1)C(=O)OC(C)(C)C(=O)Nc1ccccc1 | 2.05% (inactive)
C=CSS/C(=C/N(C=O)Cc1cnc(C)nc1N)CCO | 1.85% (inactive)
CCCCC(Sc1nn(C2OC(COC(=O)c3ccccc3)C(OC(=O)c3ccccc3)C2OC(=O)c2ccccc2)c(=O)[nH]c1=O)C(=O)OCC (stereo not given) | -33.4% (inactive)
